# How the values were obtained:
# Test in all cases: PBM binding z-score (relative to random genomic background probes); higher = stronger binding; sequences stand for … in GC…GCGATTGACAGCGTAGAATGAAGG
# [1] = test system: PPARg:RXRa DBDmut IVT, anti-RXR (DBD mutation: RXRa K156A/R161A, NR concentration 270 nM, RXRa partner concentration 90 nM)
# Summary of the method: (§1)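 Each nuclear receptor dimer, without ligand, was incubated for 1 h on custom Agilent 4×180K protein-binding microarrays. Binding was detected with antibodies against each partner (one per run), and scanned fluorescence was regression-normalized. The binding z-scores are referenced to random human genomic background probes.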
# [2] = test system: PPARg:RXRa IVT, anti-PPARg (NR concentration 270 nM, RXRa partner concentration 90 nM)
# Summary of the method: as §1
# [3] = test system: PPARg DBDmut:RXRa IVT, anti-PPARg (DBD mutation: PPARg1 K132A/R137A, NR concentration 270 nM, RXRa partner concentration 90 nM)
# Summary of the method: as §1
# [4] = test system: PPARg DBDmut IVT, anti-PPARg (DBD mutation: PPARg1 K132A/R137A, NR concentration 270 nM)
# Summary of the method: as §1
# [5] = test system: PPARg homodimer (NR concentration 180 nM)
# Summary of the method: as §1
# [6] = test system: PXR:RXRa (NR concentration 270 nM, RXRa partner concentration 90 nM)
# Summary of the method: as §1
# [7] = test system: PXR homodimer (NR concentration 270 nM)
# Summary of the method: as §1
# [8] = test system: RARa:RXR (NR concentration 270 nM, RXRa partner concentration 90 nM)
# Summary of the method: as §1
# [9] = test system: RARa homodimer (NR concentration 270 nM)
# Summary of the method: as §1
# [10] = test system: RARb:RXRa (NR concentration 270 nM, RXRa partner concentration 90 nM)
# Summary of the method: as §1
Sequence,PBM binding z-score [1],PBM binding z-score [2],PBM binding z-score [3],PBM binding z-score [4],PBM binding z-score [5],PBM binding z-score [6],PBM binding z-score [7],PBM binding z-score [8],PBM binding z-score [9],PBM binding z-score [10]
GCAGACAGCTGAAACGCAGGTAACTCAGGGTGGC,-0.593,-0.619,-0.401,-0.834,-1.24,-0.942,-0.526,-0.648,-0.637,-0.402
CCGAGTAGGTTATGGGCCATTCAGGCAACGGTGA,3.19,2.58,-0.937,-0.608,1.06,-0.326,-0.187,-0.0932,-0.148,0.816
CGAGACAGGTGAGAAGGTAACTCAGCCTCGATTA,0.944,0.575,-0.719,-0.428,0.307,-0.433,-0.255,-0.528,-0.321,0.602
CCGCGGAGGACAACAGGAGGTCAGAGCTGCCAGA,0.131,0.105,-1.44,-1.52,2.29,2.44,0.34,2.5,0.536,3.04
TCTTGTAGATCAATAGAGGTTAAGACAGTGCGCT,1.86,0.857,0.686,0.616,0.896,2.24,0.168,1.71,0.602,0.993
GCCGACAGGTGAAACGCAGGTAACTCAGGGTGGC,0.757,0.528,-0.976,-1.57,-0.704,-0.343,-0.71,0.331,-1.11,0.705
ACTAGCAGGCCAAGTTTGGGTCACTCAAACAAAG,1.09,1.22,-0.627,-1.37,0.284,0.859,-0.237,1.45,-0.797,1.83
CCAGACATGTGAGAAGGTAACTCAGCCTCGATTA,0.325,-0.238,0.124,0.154,0.72,-0.0196,0.307,0.384,1.03,-0.14
ATATGTAGGTTACATCCGGGGCATTCAGGCTATG,7.46,7.35,2.05,1.15,0.96,1.14,0.659,0.992,0.476,1.26
ACTATTAGTTGACTTAGGGCCACCGATACGACGC,0.373,0.728,1.68,1.42,0.408,0.124,0.0401,0.753,0.459,0.755
ATCGAGAGGTCGACGAGGTGAGTATACACCGTTT,0.355,1.71,-0.00601,0.563,0.663,2.43,0.615,2.84,-0.215,2.8
ACTTGTTGGTCAGCTGAGGTCACACACAATTCGG,1.72,2.7,1.08,0.437,2.22,5.63,1.27,4.54,0.13,3.71
CGAACTAGGTCAGGACAGGACAGTGAAGGATGAT,7.58,7.47,1.64,0.603,0.819,1.25,-0.213,0.766,-0.133,3.44
CCCGACAGGTGAAAGGTAACTCAGTCTGGTACGC,1.64,2.67,-0.316,-0.825,0.815,0.798,0.0265,1.73,0.375,1.09
ATCTCTAGGTACCAAGTTCAGTGAAAGAGAGGAC,0.464,0.878,1.07,0.989,0.548,1.42,1.37,0.711,0.57,1.28
CGTCCAAGGTCAAAGGTCAGTGAGGAGATGACGG,4.27,5.57,0.435,-0.522,6.24,7.08,2.54,8.87,5.49,5.85
GCTCGGAGGACAAGGTCAGAGCGTTGTCCGTAGA,-0.242,0.658,-1.14,-1.68,0.169,1.68,-0.131,2.07,-0.539,3.4
CCTAGCAGGCCGATCTGGGTCACTCAAGGCTTGA,2.8,4.02,-0.802,-1.18,0.337,0.634,-0.34,1.27,-0.893,1.06
GTACCAAGGTGAATAGGTCGTAGATGAGTAGGCG,1.69,2.84,-0.433,-0.143,0.982,0.659,-0.144,1.8,0.467,2.17
CCGACTGGGGCAGACAGGTTACCATACCATCCGG,1.38,1.47,0.134,-1.89,-0.172,-0.453,-0.382,-0.441,-0.217,0.69
AGAATGAGGCTATACGTAGATCAGGGAAGAAAGT,1.49,0.333,0.633,0.637,-0.215,-0.274,-0.0563,-0.0968,-0.0794,0.153
CCTAGCAGGCCAATCTGGGTCACTCACGGCTTGA,4.16,4.93,-0.714,-0.428,0.645,0.777,-0.161,1.18,-0.509,1.56
CCTTGGAGGACAACAGGAGGTCAGAGCTGCCAGA,1.07,1.27,-1.18,-0.193,1.41,1.97,0.462,2.33,0.276,2.83
